An excerpt weighted towards active compounds, which were near 0.83% of everything screened.
NR5A2 inv ag: suppresses constitutive activity of human LRH-1 | AID 602396 | HEK293T StAR-luciferase reporter, LRH-1 transfected, 24 h | actives 0.13% (n = 360,000) | O00482 | inhibition, % at 3.6 µM;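 active means inhibition above the mean inhibition of all tested compounds plus 3 SD, cut at about 73% in these data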
NCOA1 inh: human NCOA1 inhibition. HEK293 GAL4-SRC1 luciferase reporter, luminescence. actives 0.12% (n = 360,000). Q15788. AID 588354. inhibition, % at 3.6 µM;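 active means inhibition above the campaign mean plus 3 SD, with each screening campaign given its own cutoff, cut at about 60% in these data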
Target sequence (Q15788 whole entry, looked up, the tested form may be a part): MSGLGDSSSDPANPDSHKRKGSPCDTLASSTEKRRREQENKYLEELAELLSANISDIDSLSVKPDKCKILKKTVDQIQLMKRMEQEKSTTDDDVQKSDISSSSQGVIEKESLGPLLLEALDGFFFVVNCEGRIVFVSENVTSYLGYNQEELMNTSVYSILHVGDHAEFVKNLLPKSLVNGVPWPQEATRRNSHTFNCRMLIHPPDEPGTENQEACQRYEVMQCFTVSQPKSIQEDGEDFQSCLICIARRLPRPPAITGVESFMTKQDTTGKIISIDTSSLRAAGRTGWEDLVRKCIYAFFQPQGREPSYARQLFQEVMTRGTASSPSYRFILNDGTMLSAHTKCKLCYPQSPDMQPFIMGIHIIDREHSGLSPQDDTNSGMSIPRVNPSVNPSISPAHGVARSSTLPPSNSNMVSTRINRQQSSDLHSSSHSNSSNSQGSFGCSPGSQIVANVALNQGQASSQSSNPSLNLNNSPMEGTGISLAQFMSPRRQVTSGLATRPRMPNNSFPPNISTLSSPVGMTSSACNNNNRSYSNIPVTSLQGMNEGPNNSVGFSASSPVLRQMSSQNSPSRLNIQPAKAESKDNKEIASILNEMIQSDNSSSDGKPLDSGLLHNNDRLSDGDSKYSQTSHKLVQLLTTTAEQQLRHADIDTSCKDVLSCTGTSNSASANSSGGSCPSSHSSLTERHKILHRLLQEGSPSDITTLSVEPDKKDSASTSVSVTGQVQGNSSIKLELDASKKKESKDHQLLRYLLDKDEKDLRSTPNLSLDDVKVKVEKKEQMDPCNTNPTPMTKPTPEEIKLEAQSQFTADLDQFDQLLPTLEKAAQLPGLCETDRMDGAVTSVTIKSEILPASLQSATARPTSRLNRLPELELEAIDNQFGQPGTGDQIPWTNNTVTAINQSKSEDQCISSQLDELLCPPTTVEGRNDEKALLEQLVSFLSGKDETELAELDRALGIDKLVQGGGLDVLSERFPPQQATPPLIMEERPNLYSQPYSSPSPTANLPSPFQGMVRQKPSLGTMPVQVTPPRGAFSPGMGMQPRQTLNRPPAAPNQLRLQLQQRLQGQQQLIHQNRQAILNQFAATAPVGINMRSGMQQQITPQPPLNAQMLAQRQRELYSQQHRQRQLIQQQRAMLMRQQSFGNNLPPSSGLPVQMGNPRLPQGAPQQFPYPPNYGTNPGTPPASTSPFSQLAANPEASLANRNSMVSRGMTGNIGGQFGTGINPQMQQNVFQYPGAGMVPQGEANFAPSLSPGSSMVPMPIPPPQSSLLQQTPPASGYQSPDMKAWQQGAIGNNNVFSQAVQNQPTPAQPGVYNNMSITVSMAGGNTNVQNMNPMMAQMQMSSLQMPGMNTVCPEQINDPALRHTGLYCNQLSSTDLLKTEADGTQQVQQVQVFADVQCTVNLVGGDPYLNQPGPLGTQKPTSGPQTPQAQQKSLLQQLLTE
COUP-TFII inh: inhibitors of human COUP-TFII (NR2F2). P24468. HEK293T NGFI-A luciferase reporter, luminescence. inhibition, % at 8.6 µM. actives 0.7% (n = 370,000);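 active means inhibition above a per-plate cutoff, mean inhibition of test wells between control levels plus 3 SD, cut at about 38% in these data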;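 further: cells cotransfected with COUP-TFII expression vector driving the NGFI-A reporter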
NCOA3 inh: human NCOA3 inhibition; Q9Y6Q9; actives 0.17% (n = 360,000); HEK293 GAL4-SRC3 luciferase reporter, luminescence; inhibition, % at 3.6 µM;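 active means inhibition above a per-campaign cutoff, the mean of all compounds plus 3 SD, cut at about 60% in these data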;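 further: higher means less SRC3-driven luciferase light from the GAL4 reporter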
SRC2 inh: inhibits human steroid receptor coactivator 2. inhibition, % at 9 µM. HEK293 GAL4-SRC2 luciferase reporter, luminescence. actives 0.17% (n = 370,000). AID 651957. Q15596;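 active means inhibition above the mean inhibition of all tested compounds plus 3 SD, set per campaign, cut at about 52% in these data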
Numbers stand for hits; - = inactive; . = no result shown.

SMILES	NR5A2 inv ag	NCOA1 inh	COUP-TFII inh	NCOA3 inh	SRC2 inh
CC(C)[C@H](NC(=O)[C@H](Cc1ccccc1)NC(=O)OC(C)(C)C)C(=O)N1CCC2CCN(S(=O)(=O)c3ccccc3)CC21 (stereo partly specified)	.	.	-	.	-
Cc1ccc(OCc2nnc(SCC(=O)Nc3ccc(S(=O)(=O)Nc4cc(C)nc(C)n4)cc3)n2Cc2ccco2)cc1	.	.	-	.	-
Cc1cccc(Cn2cc(COC(=O)N3CCCC3)nn2)c1	.	.	-	.	-
CCN=C1NC(c2ccc(C(F)(F)F)cc2)C(C(=O)OC)=C(C)N1Cc1cccc(C(F)(F)F)c1 (stereo unspecified)	.	.	-	.	-
COc1ccc(N(C(=O)CCl)C(C(=O)NCCc2ccccc2)c2cccs2)cc1 (stereo unspecified)	-	-	-	71.4	-
Cc1cccc(-n2c(CNC(=O)c3ccccc3)nnc2SCC(=O)Nc2nccs2)c1	85.2	-	-	-	-
S=C(c1ccc(-c2ccccc2)cc1)N1CCOCC1	-	-	-	-	52
COc1ccc(N2CCN(CCCNC(=O)CCc3cccc(F)c3)CC2)cc1	.	.	-	.	-
C=CCN1C(=O)[C@@H](CC(=O)N2CCN(C(=O)C3CC3)CC2)[C@]2(C(=O)OC)CCCCC=C12	.	.	-	.	-
Cn1c(=O)c2c(nc(CN3CCOCC3)n2CC(=O)c2ccccc2)n(C)c1=O	96.2	-	-	-	-
COC(=O)C1CN(Cc2ccc(F)cc2)CCS(=O)(=O)N1Cc1ccccc1 (stereo unspecified)	.	.	-	.	-
CCOc1ccc(-n2c(C)c(C(=O)OC)c3cc(O)ccc32)cc1	-	-	-	-	-
O=C1C(Nc2ccc(O)cc2)=C/C(=N/S(=O)(=O)c2cccs2)c2ccccc21	86	88	78	90	71
COc1ccc(Cc2nnc(N/N=C/c3ccc(O)cc3)[nH]c2=O)cc1OC	-	-	-	69	53
O=C(/C=C/c1cn(-c2ccccc2)nc1-c1cccnc1)c1ccco1	-	-	-	-	64.0
Cc1noc(C)c1C(C)C1=CCCCC1 (stereo unspecified)	.	.	-	.	-
CC(C)(C)[C@@H]1C=C(C(=O)O)O[C@H](OCCCCO)C1	-	-	-	-	-
COc1cc(/C=N/NC(=O)c2ccc(COc3cc(C)ccc3C(C)C)cc2)cc(OC)c1O	-	-	-	-	62
C/C(=N\Nc1nc2ccccc2[nH]1)c1ccccn1	84.1	74.7	-	79.4	-
CN(C)c1ccc(Sc2ccc3nc(N)nc(N)c3c2)cc1	74.2	-	-	-	-
CN(C)c1ncnc2[nH]ncc12	-	-	-	-	-
Cc1cccc(-c2cc(NC=O)c3ncc(-c4cccc(C(=O)N(C)C)c4)n3c2)c1	-	-	-	-	-
COC(=O)c1cc2sccc2n1Cc1nc(-c2ccc(OC)cc2)oc1C	-	-	39.0	-	-
Cc1ccc(NC(=O)C2CCN(S(=O)(=O)c3ccc4c(c3)NC(=O)C(C)S4)CC2)cc1C (stereo unspecified)	-	-	-	-	-
Cc1ccc(S(=O)(=O)NCC2CCN(C(=O)C(=O)c3cccs3)CC2)cc1	.	.	-	.	-
SMILES	NR5A2 inv ag	NCOA1 inh	COUP-TFII inh	NCOA3 inh	SRC2 inh
Cc1cc(C(=O)Nc2cnc3ccccc3c2)ccc1[N+](=O)[O-]	-	-	-	-	-
COc1ccc(Cl)cc1C(=O)Nc1nc2ccccc2[nH]1	-	-	-	-	54.3
CCCCC(=O)NC(c1ccc(Cl)cc1)c1ccc2cccnc2c1O (stereo unspecified)	84	-	-	-	-
CCc1ccc(C=NN2CCN(Cc3ccc(C)cc3C)CC2)cc1	.	.	-	.	-
COc1ccc(CNCC#Cc2ccccc2)cc1	.	.	-	.	-
O=C(Nc1nc2ccccc2[nH]1)c1ccc(F)cc1	-	-	-	-	-
Cc1ccc(NC2=C/C(=N\S(=O)(=O)c3cccs3)c3ccccc3C2=O)c(C)c1	-	67	.	70	.
CC(C)(C)c1nnc(N/N=C/c2ccccc2)n(N)c1=O	-	-	-	-	-
COc1cccc(N2CCN(c3c(C#N)c(C(F)(F)F)nn3C)CC2)c1	-	-	51	-	-
COC(=O)c1cc2c(c3c4ccccc4n(S(C)(=O)=O)c13)C(=O)N(Cc1ccccc1)C2	.	.	-	.	-
CCCCCCC(=O)NC1CCCCN(Cc2ccccc2C)C1=O (stereo unspecified)	.	.	-	.	-
COc1ccc(-c2sc3ccc(N4CCOCC4)cc3c2C#CC(C)(C)O)cc1	-	-	-	-	-
Nc1ccc(-c2nc3cc(N)ccc3o2)cc1	-	-	-	-	-
COc1ccc(OC)c(Nc2c3ccccc3nc3ccccc23)c1	-	-	-	-	-
CN(C)c1ccc(/C=N/NC(=O)C[n+]2ccccc2)cc1	-	-	-	-	-
O=C(NN=Cc1cccc(OCc2ccccc2)c1)c1cc(-c2ccc(Cl)cc2)n[nH]1	.	.	-	.	-
COc1cc(-c2nnc(-c3cc(-c4ccccc4)nc4ccccc34)o2)cc(OC)c1OC	-	-	-	-	93.5
O=C(/C=C/c1ccc(Cl)cc1)NC(=S)Nc1ccc(NC(=O)c2ccco2)cc1	-	68	-	-	-
CN(C)c1ccc(/C=C/c2ccc3c4ccccc4ccc3[n+]2-c2ccccc2)cc1	91	71	85	77	-
Cc1[nH]c(=O)c(C(=O)/C=C/c2ccccc2F)c2c1CCCC2	-	62	-	87	61
Fc1ccc(Nc2ncnc3sccc23)cc1	-	-	-	-	-
CCOC(=O)N1CCN(C(=O)C2CCCN(Cc3nc(-c4ccc(Cl)cc4)oc3C)C2)CC1 (stereo unspecified)	-	-	73.1	-	-
CCOc1ccc(C(=O)CSCCC(=O)O)cc1	-	-	55.7	-	54.6
O=C(Nc1cccc2c1CCCC2)c1cc([N+](=O)[O-])ccc1Cl	-	-	-	-	58
CN1C=C/C(=C\c2cc[n+](C)c3ccccc23)c2ccccc21	80.6	-	46.0	-	-
SMILES	NR5A2 inv ag	NCOA1 inh	COUP-TFII inh	NCOA3 inh	SRC2 inh
CN(C)CCOc1ccc2c(c1)C(=O)C(=Cc1ncc([N+](=O)[O-])n1C)C2	82.2	-	-	-	-
O=C(/C=C(\Nc1ccc(F)cc1)c1ccccc1)c1ccccc1	.	.	-	.	-
CN(C(=O)CCc1cn(C)c2ccccc12)c1ccc(Oc2cccnc2)cc1	.	.	-	.	-
CC(NC(=O)CCc1nnc(-c2ccc(-c3ccccc3)cc2)o1)c1nc2ccccc2[nH]1 (stereo unspecified)	-	-	-	-	67
CC(C)(C)c1ccc(C(=O)N2CCC2(C)C(=O)Nc2cnc3ccccc3c2)cc1 (stereo unspecified)	-	-	-	-	-
COc1ccc(-n2c(COc3ccccc3)nnc2SCc2nc3ccccc3[nH]2)cc1	.	.	-	.	-
Cc1ccc(Cn2cc(COC(=O)N3CCCC3)nn2)cc1	.	.	-	.	-
COc1cccc(CCNS(=O)(=O)c2c(C)n[nH]c2C)c1	.	.	-	.	-
CCCCC(=O)Nc1cccc(-c2csc(-c3ccccc3)n2)c1	-	-	-	-	-
O=C(O)CCSc1nnc(-c2ccc3c(c2)OCO3)o1	-	-	-	-	69.6

High-throughput results from PubChem.
